Screening results deposited in PubChem by National Center for Advancing Translational Sciences (NCATS).
KDM5B inh: blocks human KDM5B histone demethylase activity | AID 1347165 | hit rate 2.6% among 220,000 | Q9UGL1 | Potency, µM (doses to about 57.7 µM), usual class: inhibitors | KDM5B demethylase, FDH-coupled NADH fluorescence (FDH is formaldehyde dehydrogenase); active = well fitted inhibition curve with a large enough effect; note: 0% is about no effect; nearly all actives have a fitted effect of over 70% in size
Target sequence (Q9UGL1 whole entry, looked up): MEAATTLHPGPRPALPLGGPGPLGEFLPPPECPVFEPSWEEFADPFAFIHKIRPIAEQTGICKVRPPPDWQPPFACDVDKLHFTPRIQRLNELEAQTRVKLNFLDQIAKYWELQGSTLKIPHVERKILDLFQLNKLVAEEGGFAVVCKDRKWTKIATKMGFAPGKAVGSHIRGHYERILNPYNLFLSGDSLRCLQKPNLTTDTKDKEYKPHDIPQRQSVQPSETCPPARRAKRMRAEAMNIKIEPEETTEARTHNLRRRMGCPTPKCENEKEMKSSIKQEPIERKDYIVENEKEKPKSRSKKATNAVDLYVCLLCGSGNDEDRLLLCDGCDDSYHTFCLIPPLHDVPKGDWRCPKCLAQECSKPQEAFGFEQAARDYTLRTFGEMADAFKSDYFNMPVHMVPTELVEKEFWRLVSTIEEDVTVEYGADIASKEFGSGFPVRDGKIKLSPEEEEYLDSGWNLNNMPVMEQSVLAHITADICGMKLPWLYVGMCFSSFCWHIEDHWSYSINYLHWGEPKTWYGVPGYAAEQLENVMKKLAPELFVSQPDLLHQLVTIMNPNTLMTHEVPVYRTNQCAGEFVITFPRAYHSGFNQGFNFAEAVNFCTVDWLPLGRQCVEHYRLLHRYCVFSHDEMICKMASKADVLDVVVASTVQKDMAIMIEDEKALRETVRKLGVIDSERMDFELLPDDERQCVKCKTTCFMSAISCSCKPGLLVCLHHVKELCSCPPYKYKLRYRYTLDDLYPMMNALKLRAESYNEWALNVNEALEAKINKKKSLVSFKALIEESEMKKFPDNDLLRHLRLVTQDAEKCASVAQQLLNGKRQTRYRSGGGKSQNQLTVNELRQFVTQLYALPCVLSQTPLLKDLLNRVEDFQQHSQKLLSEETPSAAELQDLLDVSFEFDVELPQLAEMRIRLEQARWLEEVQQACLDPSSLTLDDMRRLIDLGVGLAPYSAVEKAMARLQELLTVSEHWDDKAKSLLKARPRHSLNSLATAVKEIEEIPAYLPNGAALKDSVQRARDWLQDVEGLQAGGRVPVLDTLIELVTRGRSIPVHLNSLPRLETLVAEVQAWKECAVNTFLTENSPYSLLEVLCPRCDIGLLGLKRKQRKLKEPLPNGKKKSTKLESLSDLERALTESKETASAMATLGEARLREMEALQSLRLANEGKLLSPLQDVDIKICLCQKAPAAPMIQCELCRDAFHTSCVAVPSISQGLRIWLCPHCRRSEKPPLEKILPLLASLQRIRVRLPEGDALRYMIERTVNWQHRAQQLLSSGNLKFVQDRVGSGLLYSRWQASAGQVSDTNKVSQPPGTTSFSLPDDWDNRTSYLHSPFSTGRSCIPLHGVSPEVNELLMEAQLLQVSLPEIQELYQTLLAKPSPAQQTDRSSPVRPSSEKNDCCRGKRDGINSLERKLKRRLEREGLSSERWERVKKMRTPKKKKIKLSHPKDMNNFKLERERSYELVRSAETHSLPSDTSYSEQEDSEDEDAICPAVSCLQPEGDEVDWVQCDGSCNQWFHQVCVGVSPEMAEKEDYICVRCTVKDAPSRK
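qHTS format, multiple compound concentrations. Buffer 50 mM HEPES pH 7.5/0.01% Tween-20; 200 nM KDM5BΔAP final; 10 min compound preincubation; substrate-mix levels 12.5 µM peptide, 25 µM α-KG, 0.25 mM NAD⁺; 30 min RT; ΔRFU.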
* hit, by the source's call; i = inactive. The sample as a whole holds a higher share of hits than the screen did. Potency is the fitted concentration of half-maximal effect.

SMILES	KDM5B inh
CC(C)(C)c1ccc(C(CC(=O)O)NC(=O)c2ccc(F)cc2)cc1 (configuration not stated)	i
COc1ccc2c(COC(=O)c3ccc4ccccc4c3O)cc(=O)oc2c1	i
COc1ncccc1-c1cnc2[nH]cc(CC(=O)NCc3ccco3)c2c1	35.5µM*
CCCOCC(=O)N1CCc2onc(-c3ccc(C(F)(F)F)cc3)c2C1	i
CCC1=C(C(=O)OC)C(c2ccccc2F)N2C(CC(=O)N3CCC(C)CC3)=CSC2=N1 (configuration not stated)	i
O=C1NCCCCCCN(C(=O)Cc2ccccc2)[C@@H]2CCC[C@H]12	i
Cc1n[nH]c(C)c1C(C)N (configuration not stated)	i
CCn1ncnc1C(C)NC(=O)Cn1nc(-c2ccccc2)n(CC)c1=O (configuration not stated)	i
Cn1cc(-c2cc3c(ccn3C)c(C(=O)NCCc3cnc[nH]3)n2)cn1	i
O=C(NCc1ccc(F)cc1)N1CC(Oc2ccc(-c3nc(-c4ccccc4)no3)cc2)C1	i
CN(C)C[C@@H]1CN(S(C)(=O)=O)C[C@H]1NC(=O)c1ncccn1	i
Cn1ncc(N2CCC(CNC(=O)c3cccc4ccnn34)C2)cc1=O (configuration not stated)	28.2µM*
O=C1CC(c2ccccc2)N(C(=O)CNC(=O)c2nccc3ccccc23)CCCCCCN1 (configuration not stated)	i
CC(C)CNC(=O)CC(C)Cc1nnc2c(=O)n(-c3cccc(F)c3)ccn12 (configuration not stated)	i
C[S+](=O)([O-])c1ccc(-c2cnc3n[nH]c(-c4ccc5c(c4)OCO5)c3n2)cc1	i
Cc1cc(=O)n(CC(=O)Nc2cccc(C#N)c2)c(-c2ccc(F)cc2)n1	i
CCc1c(C(=O)Nc2ccc(OC)cc2OC)csc1C	i
CN(C)C[C@@H]1CN(c2ncccn2)C[C@H]1NC(=O)c1cnccn1	25.1µM*
O=Cc1ccc(-c2cccc(O)c2)cc1	12.6µM*
Cc1ccc(-c2ccc3nnc(CNC(=O)c4cc(F)ccc4Cl)n3n2)cc1	12.6µM*
O=C(NC1CCCCC1)c1cc(-c2ccc(Br)cc2)nc2ccccc12	i
CC1CCCCN1C(=O)COC(=O)c1cnc2ccccc2n1 (configuration not stated)	i
O=C(NCCC1=CCCCC1)c1noc(-c2ccc[nH]c2=O)n1	31.6µM*
COc1ccc(OC)c(CN2CCC3(CC2)OC(=O)N(Cc2cccnc2)C3(C)c2ccccc2)c1 (configuration not stated)	i
COc1ccc(C2=NOC3(CCN(Cc4ccsc4)C3)C2)cc1 (configuration not stated)	i
SMILES	KDM5B inh
CCCCCCCCOC(=O)/C(C#N)=C/c1c[nH]c2ccccc12	i
CCC(=O)Nc1cc(-c2nc3ccccc3o2)ccc1Cl	i
Cc1ccc(CNC(=O)c2c(C)sc3ccn(CC(C)C)c(=O)c23)o1	25.1µM*
CC(C)c1ccc(NC(=O)Cn2nc3ccc(S(=O)(=O)C(C)(C)C)nn3c2=O)cc1	i
CCOc1cc(NC(=O)c2ccc(Cn3cc(Br)cn3)cc2)ccc1OC(F)F	i
Cc1cc(C(=O)NCC(=O)N2CCCCCNC(=O)CC2c2ccccc2)n(C)n1 (configuration not stated)	i
CC(C)C(=O)N1CCC2(CCNC(=O)CC2)CC1	i
CCN1CCN(CCN2CC3(CCN(C(=O)[C@H](C)NC)CC3)OC2=O)CC1	i
O=C(Nc1ccccc1)N1CCCC(CN2CCOCC2)CC1 (configuration not stated)	i
COc1ccc(CCNC(=O)c2cc([N+](=O)[O-])cc([N+](=O)[O-])c2)cc1OC	i
COc1ccc(CCNC(=O)c2noc(-c3ccc[nH]c3=O)n2)cc1OC	31.6µM*
CCCn1nc(C(=O)Nc2ccc(S(=O)(=O)NC(C)C)cc2)c2ccccc2c1=O	i
Cc1ccc(-c2noc([C@@H]3Cc4nc[nH]c4CN3Cc3ccc(F)cc3)n2)cc1	i
O=C(Nc1ccc(C2(C(=O)NCC3CC3)CCCCC2)cc1)C1CC1	i
CCc1nc2c(c(-c3ccc(Cl)cc3)n1)CN(C(=O)Nc1ccccc1)CC2	i
O=C(NCc1ccccc1F)c1cc2n(n1)CC(c1ccc(Cl)cc1)OC2 (configuration not stated)	i
